The campaign covered roughly 370,000 compounds. About 4,800 (1.3%) were called active. This excerpt belongs to a sample that is enriched for actives. Unmarked numbers belong to inactive results.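 How the source made its calls: active means inhibition above about 21% made by adding two undisclosed values (limit read from the data); inactive means the rest.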
Biological target: Protein arginine N-methyltransferase 1 (Homo sapiens) (UniProt Q99873)
Experiment: PRMT1 methyltransferase inhibitors, primary screen, biochemical, fluorescence polarization (AID 652257)
Settings: recombinant PRMT1, activity-based probe fluorescence polarization; at 2.79 µM; stronger effect = higher value

Sequence of Protein arginine N-methyltransferase 1 (Homo sapiens) (Q99873 whole entry, looked up): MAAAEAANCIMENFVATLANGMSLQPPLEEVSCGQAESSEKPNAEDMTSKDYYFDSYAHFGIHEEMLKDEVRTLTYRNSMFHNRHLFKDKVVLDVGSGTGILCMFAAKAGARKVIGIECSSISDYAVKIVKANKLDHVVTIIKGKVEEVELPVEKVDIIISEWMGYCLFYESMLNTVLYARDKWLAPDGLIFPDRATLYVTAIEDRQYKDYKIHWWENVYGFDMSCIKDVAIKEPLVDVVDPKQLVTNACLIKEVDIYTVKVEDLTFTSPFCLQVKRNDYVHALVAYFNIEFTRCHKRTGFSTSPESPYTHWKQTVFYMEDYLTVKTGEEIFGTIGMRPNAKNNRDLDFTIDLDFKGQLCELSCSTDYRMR

`COc1cc(C(=S)N2CCOCC2)ccc1O` was tested. Which inhibition did it give?
The inhibition was 24.1% (active).

With `O=C(NCc1ccc(Cl)cc1)C1CCCN(c2nc3ccccc3o2)C1` (configuration not stated) as the compound, how does the inhibition read?
Its inhibition is 4.6%.

`Cc1nnc(SCC(=O)NC2CCCC2)s1` was tested. Which inhibition did it give?
The inhibition was -0.7%.

With `COc1cc(C2C(C(=O)c3ccco3)=C(O)C(=O)N2c2cc(C)on2)ccc1OCc1ccccc1` (configuration not stated) as the compound, how does the inhibition read?
The inhibition was 4.72%.

Which inhibition does the source give for `Cc1ccc(-n2c(SCC(=O)Nc3ccc(S(=O)(=O)Nc4nccs4)cc3)nnc2-c2ccccn2)cc1` here?
Its inhibition is -1.31%.

`Cc1c(NC(=O)CCCOc2ccccc2)cccc1[N+](=O)[O-]` was tested. Which inhibition did it give?
The inhibition was 2.67%.

Which inhibition does the source give for `Cc1cccc2cc3c(N)c(C(=O)N4CCCc5ccccc54)sc3nc12` here?
The inhibition was 38% (active).

For `COc1ccc(C2Nc3ccccc3C(=O)N2Cc2cccs2)cc1COc1c(C)cccc1C` (configuration not stated), which inhibition is on record?
Its inhibition is -1.12%.

How did the inhibition turn out when `COc1ccc(NC(=O)CN(C)C(=O)c2cc(-c3ccc(C)o3)nc3ccccc23)cc1` was run?
Its inhibition is 26.9% (active).

How did the inhibition turn out when `COc1ccc(Cl)cc1-n1c(=S)sc2c(=O)n(-c3ccc(F)cc3)c(SCC(=O)O)nc21` was run?
Its inhibition is 4.71%.

Which inhibition does the source give for `CCCC[C@H]1C2CC(OC(=O)NCc3ccccc3)C(C2)[C@H]2CCCCN21` (some centres not stated) here?
The inhibition was 1.74%.

Which inhibition does the source give for `O=C(Nc1nc(-c2ccco2)c(-c2ccco2)s1)c1ccco1` here?
Its inhibition is 51.8% (active).

Which inhibition does the source give for `Cc1ccc(CN2CCCCC(NC(=O)C3CCCCC3)C2=O)cc1` (configuration not stated) here?
The inhibition was -3.29%.

Which inhibition does the source give for `COc1cccc(CNC(=O)CNS(=O)(=O)c2ccc3nc(C)sc3c2)c1OC` here?
Its inhibition is -2.5%.

Which inhibition does the source give for `COC(=O)[C@]12C[C@H](CC(=O)NCc3ccccc3)C(=O)N(Cc3ccccc3)C1=C[C@H](COCc1ccccc1)O[C@@H]2C` here?
The inhibition was 1.65%.

Which inhibition does the source give for `COC(=O)C[C@@H]1CC[C@@H]2[C@@H](COc3ccc(NC(=O)Nc4ccc(F)c(F)c4)cc3C(=O)N2C)O1` here?
Its inhibition is -0.15%.

How did the inhibition turn out when `Nc1scc[n+]1Cc1cccc2cccnc12` was run?
Its inhibition is -6.71%.

How did the inhibition turn out when `O=C(NC(=S)N1CCN(Cc2ccccc2)CC1)c1ccccc1` was run?
The inhibition was 0.22%.

Which inhibition does the source give for `COc1ccc(N2C(=O)CC(N3CCC(C(N)=O)CC3)C2=O)cc1` (configuration not stated) here?
Its inhibition is 62.3% (active).

How did the inhibition turn out when `COc1ccc(N(C)C(=O)C2CCN(S(=O)(=O)c3cccc4nsnc34)CC2)cc1` was run?
Its inhibition is -1.3%.

With `O=C(OC12CCCN(C1)/C(=C/c1ccccc1)C2)c1ccco1` (configuration not stated) as the compound, how does the inhibition read?
The inhibition was -3.75%.

Which inhibition does the source give for `COc1ccc(C(=O)OCC(=O)Nc2ccc3[nH]c(=O)[nH]c3c2)c(OC)c1OC` here?
The inhibition was 3.04%.

Which inhibition does the source give for `Cc1cccc(CCNC(=O)Cn2ncc3c([nH]c4ccc(C)cc43)c2=O)c1` here?
Its inhibition is -0.97%.

With `CCOC(=O)C(NC(=O)CC(C)C)(Nc1sc2c(c1C(N)=O)CCCC2)C(F)(F)F` (configuration not stated) as the compound, how does the inhibition read?
Its inhibition is 0.14%.

Which inhibition does the source give for `Cc1ccc(/C=C(\C#N)C(=O)Nc2cccc3ncccc23)o1` here?
The inhibition was 24.4% (active).

For `CCc1c(C)nc(N)n2c(SCC(=O)NC3CCCCC3)nnc12`, which inhibition is on record?
The inhibition was -2.99%.

With `CCCC[C@H](C(=O)N(CC)c1ccccc1)[C@@H](O)c1ccc2ccccc2c1` as the compound, how does the inhibition read?
Its inhibition is 1.04%.

With `CCN1CCN(C(=O)N[C@@H](C(=O)N[C@@H]2C(=O)N3C(C(=O)O)=C(CSc4nnnn4C)CS[C@H]23)c2ccc(O)cc2)C(=O)C1=O` as the compound, how does the inhibition read?
Its inhibition is 28.5% (active).

`COc1cccc(/C=C/C(=O)OCC(=O)N2CCCc3ccccc32)c1` was tested. Which inhibition did it give?
Its inhibition is -0.48%.

`CC(C)CNC(=O)OCc1cn(Cc2ccc(F)cc2)nn1` was tested. Which inhibition did it give?
The inhibition was -6.07%.

With `Cc1ccc(NCc2n[nH]c(=S)n2-c2ccccc2)cc1Cl` as the compound, how does the inhibition read?
The inhibition was 15.4%.

With `Cc1ccn(C(CC(=O)c2ccc(Br)cc2)C(=O)O)n1` (configuration not stated) as the compound, how does the inhibition read?
Its inhibition is 23.6% (active).

For `Cn1sc(=O)c2cc(S(=O)(=O)NC3CC3)ccc21`, which inhibition is on record?
Its inhibition is 36.8% (active).

With `COc1ccc(Cl)cc1NS(=O)(=O)c1cccc(C(=O)NC2CCC(O)CC2)c1` (configuration not stated) as the compound, how does the inhibition read?
Its inhibition is -6.68%.

For `COc1ccc(C#CCNCc2ccc(OC)cc2OC)cc1`, which inhibition is on record?
Its inhibition is 0.44%.

Which inhibition does the source give for `Cc1ccc(Cc2c(-c3ccc(Cl)cc3)nc3c4ccccc4ccn23)cc1` here?
Its inhibition is -0.73%.

How did the inhibition turn out when `O=C1OC(NC(=O)c2ccccc2)C(N2CCOCC2)=C1Cl` (configuration not stated) was run?
The inhibition was 0.25%.

With `CCCCC(=O)N[C@@H]1CC[C@@]23CCCN2C(=O)CCC[C@H]3[C@H]1C` as the compound, how does the inhibition read?
Its inhibition is -1.5%.

For `CCc1ccccc1NC(=O)CSc1nnc(-c2cccs2)o1`, which inhibition is on record?
The inhibition was -1.47%.

With `CSc1cccc(NC(=O)CN2C(=O)COc3ccc(S(=O)(=O)N4CCOCC4)cc32)c1` as the compound, how does the inhibition read?
Its inhibition is -1.34%.

Which inhibition does the source give for `O=S1(=O)c2ccc(Br)cc2OC[C@H](Cc2ccccc2)N1Cc1cn(Cc2ccccc2)nn1` here?
The inhibition was 4.16%.

`C=CCN1C(=O)[C@@H](CC(=O)NCCCOCCCC)[C@]2(C(=O)OCC)CCCCC/C=C/12` was tested. Which inhibition did it give?
The inhibition was 2.37%.

`COc1ccccc1NC(=O)c1cc(Cl)nnc1Cl` was tested. Which inhibition did it give?
Its inhibition is 0.83%.

With `O=C(NC1CCC1)c1ccc(C#CC2CC2)cn1` as the compound, how does the inhibition read?
Its inhibition is -0.43%.

With `COC(=O)C[n+]1cccc2ccccc21` as the compound, how does the inhibition read?
The inhibition was 38.1% (active).

With `COc1ccc([C@H]2N[C@]3(CCCN(CC4CCCCC4)C3=O)[C@H]3C(=O)N(C)C(=O)[C@@H]23)cc1` as the compound, how does the inhibition read?
The inhibition was 5.33%.

Which inhibition does the source give for `CN(C(=O)c1cccc([N+](=O)[O-])c1)c1ccccc1C(=O)NCc1ccccc1` here?
Its inhibition is 0.8%.

How did the inhibition turn out when `NC(=O)c1c(Nc2nc3c(F)cccc3s2)sc2c1CCCC2` was run?
Its inhibition is 48.8% (active).

With `COc1ccccc1C(=O)NC1CCCCN(C(C)C)C1=O` (configuration not stated) as the compound, how does the inhibition read?
The inhibition was 2.65%.

For `CCCn1c(C)cc(-c2csc(NC(=O)CCc3nc4ccccc4c(=O)[nH]3)n2)c1C`, which inhibition is on record?
Its inhibition is 9.77%.

`CCCNC(=O)C1CC(=O)N(c2ccc(OCc3ccccc3)cc2)C1` (configuration not stated) was tested. Which inhibition did it give?
Its inhibition is -0.86%.

With `CCCCOC(=O)CNc1nnc(SCC(=O)OCC)[nH]c1=O` as the compound, how does the inhibition read?
The inhibition was 74.3% (active).

With `CC(C)CSc1nnc(-c2cccnc2)n1Cc1ccccc1` as the compound, how does the inhibition read?
The inhibition was 1.95%.

Which inhibition does the source give for `C=CCN1C(=O)[C@@H](CC(=O)NCCCCc2ccccc2)[C@]2(C(=O)OCC)CCCCC/C=C/12` here?
Its inhibition is 1.83%.

`O=C(CSc1nncs1)NC1CCCc2ccccc21` (configuration not stated) was tested. Which inhibition did it give?
The inhibition was 2.99%.

How did the inhibition turn out when `COCCCNC(=O)C[C@H]1C[C@@]2(C(=O)OC)C(=C[C@H](C(C)(C)C)O[C@@H]2C)N(Cc2ccc(Cl)cc2Cl)C1=O` was run?
Its inhibition is 4.84%.

How did the inhibition turn out when `Cc1ccc(C(=O)NCC(=O)NC2CC2)cc1` was run?
Its inhibition is -3.08%.

`c1csc(-c2nnc(SCc3nc4ccccc4[nH]3)o2)c1` was tested. Which inhibition did it give?
The inhibition was -6.14%.

For `COc1ccc(NC(=O)CSc2nc(SC)ns2)c(OC)c1`, which inhibition is on record?
Its inhibition is 36.5% (active).

`CCOC(=O)C(=O)N(Cc1ccccc1)c1ccccc1C(=O)Nc1cc(OC)ccc1OC` was tested. Which inhibition did it give?
Its inhibition is -1.5%.

With `CNC(=S)NNC(=O)c1oc2nc(-c3ccccc3)cc(-c3ccco3)c2c1N` as the compound, how does the inhibition read?
The inhibition was 21.9% (active).

`COC(=O)C1CN(Cc2ccc(F)cc2)CCS(=O)(=O)N1Cc1ccc(Cl)cc1` (configuration not stated) was tested. Which inhibition did it give?
Its inhibition is 0.79%.

For `CN(CC(=O)NC1CCCC1)S(=O)(=O)c1cnc[nH]1`, which inhibition is on record?
The inhibition was -5.5%.

With `CC(C)(C)C(=O)NCCCNc1ccc([N+](=O)[O-])cc1` as the compound, how does the inhibition read?
Its inhibition is 9.07%.

How did the inhibition turn out when `O=C(COC(=O)Cn1[nH]c(=O)c2ccccc2c1=O)Nc1ncc(Cl)cc1Cl` was run?
Its inhibition is -0.63%.

Which inhibition does the source give for `CCC(=O)N1c2ccc(S(=O)(=O)NCc3ccco3)cc2CC1C` (configuration not stated) here?
Its inhibition is 4.05%.

For `Cc1ccnc(SC2CC(=O)N(c3ccccc3)C2=O)n1` (configuration not stated), which inhibition is on record?
The inhibition was 8.05%.

How did the inhibition turn out when `S=c1[nH]nc(-c2ccco2)n1/N=C/c1ccc(Br)s1` was run?
The inhibition was 34.3% (active).

With `O=C(Nc1ccccc1)c1nnsc1S(=O)(=O)c1ccc(Cl)cc1` as the compound, how does the inhibition read?
Its inhibition is 89.9% (active).

`O=S1(=O)c2ccc(N3CCN(Cc4ccccc4F)CC3)cc2Oc2ccccc2CN1Cc1cn(Cc2ccc(Cl)cc2)nn1` was tested. Which inhibition did it give?
Its inhibition is -3.79%.

How did the inhibition turn out when `O=C1C=CC(=O)N1c1ccc(N2CCCCC2)cc1` was run?
Its inhibition is 90.5% (active).

With `Cc1cc(C)cc(C(=O)NC2C(=O)N3C(C(=O)O)=C(CSc4nnc(C)s4)CSC23)c1` (configuration not stated) as the compound, how does the inhibition read?
Its inhibition is 39.9% (active).

Which inhibition does the source give for `COc1cc(C2C(C#N)=C(C)NC3=C2C(=O)CC(C)(C)C3)ccc1O` (configuration not stated) here?
The inhibition was -0.43%.

With `Cc1ccc(-n2c(SCC(=O)Nc3cccc4ccccc34)nnc2-c2ccco2)cc1` as the compound, how does the inhibition read?
The inhibition was 1.53%.

How did the inhibition turn out when `COc1ccc(NC(=O)C(C)SCc2ccccc2)cc1` (configuration not stated) was run?
The inhibition was 1.07%.

`Cc1cccc(N2CCN(C(=O)c3cc4c(=O)[nH]c5ccccc5c4n3C)CC2)c1C` was tested. Which inhibition did it give?
Its inhibition is -1.76%.

Which inhibition does the source give for `C[C@@H]1ON(C)[C@H]2C[C@H]3c4[nH]c5cccc(-c6ccc7c(c6)OCO7)c5c4CCN3C[C@@H]12` here?
The inhibition was -2.89%.

How did the inhibition turn out when `O=C(COc1cc(Cl)c(Cl)cc1Cl)NCCc1ccccn1` was run?
Its inhibition is -6.02%.

Which inhibition does the source give for `O=C1CC(N2CCN(c3ccc(F)cc3)CC2)C(=O)N1c1ccccc1` (configuration not stated) here?
The inhibition was 21.5% (active).

For `CSc1cc(C)[nH]c(=O)n1`, which inhibition is on record?
The inhibition was 2.31%.

How did the inhibition turn out when `COc1cc(NC(=S)N2CCCC(C)C2)cc(OC)c1OC` (configuration not stated) was run?
The inhibition was 5.72%.

With `COc1ccc(N2CCN(CCNS(=O)(=O)c3ccc(Cl)s3)CC2)cc1` as the compound, how does the inhibition read?
The inhibition was -1.47%.

`COC(=O)[C@]12C[C@H](CC(=O)N3CCOCC3)C(=O)N(Cc3ccc(Cl)cc3Cl)C1=C[C@H](C(C)C)O[C@@H]2C1CC1` was tested. Which inhibition did it give?
Its inhibition is 3.55%.

`COc1ccc(CCNC(=O)CSc2nc3c([nH]2)c(=O)n(C)c(=O)n3C)cc1` was tested. Which inhibition did it give?
The inhibition was 1.93%.

How did the inhibition turn out when `Cc1cc(NC(=O)C(C)SCC(=O)Nc2ccccc2N2CCCCC2)no1` (configuration not stated) was run?
The inhibition was -2.38%.

How did the inhibition turn out when `COc1ccccc1CCNC(=O)C1CCN(c2nc(C)cc(C)n2)CC1` was run?
Its inhibition is 1.67%.

`COC(=O)[C@@]12C[C@@H](CC(=O)NCCCCc3ccccc3)C(=O)N(CCc3ccc(OC)c(OC)c3)C1=CCC(C)(C)C2` was tested. Which inhibition did it give?
The inhibition was 3.69%.

Reference: PubChem BioAssay AID652257 (The Scripps Research Institute Molecular Screening Center, 2013)
